Measured values taken from PubChem BioAssay (EPA / NIEHS).
Values joined by “and” are separate entries in the source; they are usually repeats but may differ in a detail not shown here. Equal values may be shown once. A structure can be active in one record and inactive in another. Active and inactive are the calls of the source. How the source made its calls: active means hit-call score of the fitted dose curve at least 0.9, where 1 is the maximum; inactive means score below 0.9.

Key:
[1] = read-out: Thrombomodulin, THBD (gene 7056); experiment: BSK_CASM3C_Thrombomodulin: BioMAP Diversity Plus: CASM3C Assay for Thrombomodulin Biomarker Activity (AID 2283051); settings: primary human coronary artery smooth muscle cells; actives raise or lower the signal;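 further: thrombomodulin protein level measured by ELISA 24 h after dosing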
[2] = read-out: Tissue Factor, F3 (gene 2152); experiment: BSK_CASM3C_TissueFactor: BioMAP Diversity Plus: CASM3C Assay for Tissue Factor Biomarker Activity (AID 2283052); settings: primary human coronary artery smooth muscle cells; actives raise or lower the signal;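 further: cell surface tissue factor protein level read by ELISA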
[3] = read-out: Interferon-gamma inducible Protein 10 (IP10), CXCL10 (gene 3627); experiment: BSK_hDFCGF_IP10: BioMAP Diversity Plus: hDFCGF Assay for Interferon-gamma inducible Protein 10 (IP10) Biomarker Activity (AID 2283053); settings: primary human foreskin fibroblasts; actives raise or lower the signal
Procedure, shortened: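 IP-10 levels, quantified by ELISA, are taken from human foreskin fibroblast cultures 24 h after chemical treatment, with DMSO serving as negative control and baseline for bidirectional analysis.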

[4] = read-out: Urokinase-type plasminogen activator receptor (uPAR), PLAUR (gene 5329); experiment: BSK_CASM3C_uPAR: BioMAP Diversity Plus: CASM3C Assay for Urokinase-type plasminogen activator receptor (uPAR) Biomarker Activity (AID 2283054); settings: primary human coronary artery smooth muscle cells; actives raise or lower the signal;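 further: cell-surface uPAR protein level quantified by ELISA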
[5] = read-out: Vascular cell adhesion molecule 1 (VCAM1), VCAM1 (gene 7412); experiment: BSK_CASM3C_VCAM1: BioMAP Diversity Plus: CASM3C Assay for Vascular cell adhesion molecule 1 (VCAM1) Biomarker Activity (AID 2283055); settings: primary human coronary artery smooth muscle cells; actives raise or lower the signal;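 further: VCAM-1 protein level quantified by ELISA on the cells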
[6] = read-out: Collagen III, COL3A1 (gene 1281); experiment: BSK_hDFCGF_CollagenIII: BioMAP Diversity Plus: hDFCGF Assay for Collagen III Biomarker Activity (AID 2283056); settings: primary human foreskin fibroblasts; actives raise or lower the signal
Procedure, shortened: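 ELISA read-out of collagen III from human skin fibroblast cultures sampled 24 h post-dosing. Values were derived by bidirectional fitting relative to the DMSO vehicle control.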

[7] = read-out: Epidermal growth factor receptor (EGFR), EGFR (gene 1956); experiment: BSK_hDFCGF_EGFR: BioMAP Diversity Plus: hDFCGF Assay for Epidermal growth factor receptor (EGFR) Biomarker Activity (AID 2283057); settings: primary human foreskin fibroblasts; actives raise or lower the signal
Procedure, shortened: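 Measured by ELISA: EGFR levels on primary human foreskin fibroblasts 24 h after chemical treatment, analysed relative to DMSO with bidirectional fitting.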

[8] = read-out: Interleukin-8 (IL8), CXCL8 (gene 3576); experiment: BSK_hDFCGF_IL8: BioMAP Diversity Plus: hDFCGF Assay for Interleukin-8 (IL8) Biomarker Activity (AID 2283058); settings: primary human foreskin fibroblasts; actives raise or lower the signal
Procedure, shortened: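 Cells used are human skin primary fibroblasts. Chemical is added, cultures run 24 h, then IL-8 is quantified by ELISA, and gain or loss versus DMSO control is fitted in both directions.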

[9] = BSK_hDFCGF_Proliferation: Cell Proliferation Assessment in the BioMAP Diversity Plus: hDFCGF Assay (AID 2283059); settings: primary human foreskin fibroblasts;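 further: curves fitted for both rise and fall of signal versus DMSO baseline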
Procedure, shortened: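 Total protein read at 560 nm after 0.1% SRB staining of TCA-fixed human skin fibroblasts, […]. Activity is fitted in both directions relative to DMSO as baseline.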

[10] = read-out: Macrophage colony-stimulating factor (MCSF), CSF1 (gene 1435); experiment: BSK_hDFCGF_MCSF: BioMAP Diversity Plus: hDFCGF Assay for Macrophage colony-stimulating factor (MCSF) Biomarker Activity (AID 2283060); settings: primary human foreskin fibroblasts; actives raise or lower the signal
Procedure, shortened: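 Primary human foreskin fibroblasts dosed with chemical; 24 h later, M-CSF quantified by ELISA; curves fitted in both directions vs DMSO negative control.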

[11] = BSK_hDFCGF_SRB: Viability Assessment in the BioMAP Diversity Plus: hDFCGF Assay (AID 2283061); settings: primary human foreskin fibroblasts;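 further: cells exposed to compound for 24 h before the read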
Procedure, shortened: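 Readout is SRB absorbance at 560 nm, reflecting total protein in parallel cultures of human foreskin fibroblasts harvested 24 h after chemical dosing. Activity was fitted bidirectionally relative to DMSO.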

[12] = read-out: TIMP metallopeptidase inhibitor 1 (TIMP1), TIMP1 (gene 7076); experiment: BSK_hDFCGF_TIMP1: BioMAP Diversity Plus: hDFCGF Assay for TIMP metallopeptidase inhibitor 1 (TIMP1) Biomarker Activity (AID 2283062); settings: primary human foreskin fibroblasts; actives raise or lower the signal
Procedure, shortened: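 Human skin fibroblasts (primary), hDFCGF system; compound exposure 24 h; TIMP-1 by ELISA; bidirectional fit vs DMSO negative control; overt cytotoxicity by SRB in parallel wells.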

[13] = read-out: Monokine induced gamma interferon (MIG), CXCL9 (gene 4283); experiment: BSK_hDFCGF_MIG: BioMAP Diversity Plus: hDFCGF Assay for Monokine induced gamma interferon (MIG) Biomarker Activity (AID 2283063); settings: primary human foreskin fibroblasts; actives raise or lower the signal
Procedure, shortened: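 Chemicals were added to primary human foreskin fibroblast cultures, which were sampled 24 h later. MIG levels were then quantified by ELISA and responses fitted in both directions relative to DMSO.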

[14] = read-out: Matrix Metallopeptidase 1 (MMP1), MMP1 (gene 4312); experiment: BSK_hDFCGF_MMP1: BioMAP Diversity Plus: hDFCGF Assay for Matrix Metallopeptidase 1 (MMP1) Biomarker Activity (AID 2283064); settings: primary human foreskin fibroblasts; actives raise or lower the signal
Procedure, shortened: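 hDFCGF primary fibroblasts (human foreskin); chemical added; 24 h; MMP1 by ELISA; bidirectional fit vs DMSO.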

[15] = read-out: Vascular cell adhesion molecule 1 (VCAM1), VCAM1 (gene 7412); experiment: BSK_hDFCGF_VCAM1: BioMAP Diversity Plus: hDFCGF Assay for Vascular cell adhesion molecule 1 (VCAM1) Biomarker Activity (AID 2283065); settings: primary human foreskin fibroblasts; actives raise or lower the signal;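 on AC50: VCAM-1 protein level quantified by ELISA after 24 h chemical exposure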
Procedure, shortened: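 Human foreskin fibroblast primary cells, chemical exposure 24 h; VCAM-1 by ELISA; bidirectional fit, DMSO = negative control/baseline.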

[16] = read-out: Plasminogen activator inhibitor-1 (PAI1), SERPINE1 (gene 5054); experiment: BSK_hDFCGF_PAI1: BioMAP Diversity Plus: hDFCGF Assay for Plasminogen activator inhibitor-1 (PAI1) Biomarker Activity (AID 2283066); settings: primary human foreskin fibroblasts; actives raise or lower the signal
Procedure, shortened: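 PAI-1 levels, determined by ELISA, served as the endpoint in human foreskin fibroblast cultures exposed to compound for 24 h, with DMSO as baseline.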

[17] = read-out: Intercellular Adhesion Molecule 1 (ICAM1), ICAM1 (gene 3383); experiment: BSK_KF3CT_ICAM1: BioMAP Diversity Plus: KF3CT Assay for Intercellular Adhesion Molecule 1 (ICAM1) Biomarker Activity (AID 2283067); settings: primary human keratinocytes with fibroblasts; actives raise or lower the signal
Procedure, shortened: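 ICAM-1 levels are measured by ELISA 24 h after dosing a primary human co-culture of keratinocytes and foreskin fibroblasts. Activity in either direction is fitted relative to DMSO vehicle.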

[18] = read-out: Interferon-gamma inducible Protein 10 (IP10), CXCL10 (gene 3627); experiment: BSK_KF3CT_IP10: BioMAP Diversity Plus: KF3CT Assay for Interferon-gamma inducible Protein 10 (IP10) Biomarker Activity (AID 2283068); settings: primary human keratinocytes with fibroblasts; actives raise or lower the signal
Procedure, shortened: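 Human keratinocyte plus foreskin fibroblast primary co-culture exposed to test chemical for 24 h; IP-10 measured by ELISA. Concentration-response fitted bidirectionally against DMSO control as baseline.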

[19] = BSK_KF3CT_SRB: Viability Assessment in the BioMAP Diversity Plus: KF3CT Assay (AID 2283069); settings: primary human keratinocytes with fibroblasts;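 further: total protein by sulforhodamine B staining as a cytotoxicity measure; read 24 h after compound addition; fitted for both signal gain and loss against DMSO baseline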
Procedure, shortened: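 Keratinocytes co-cultured with foreskin fibroblasts (human primary); chemical added, 24 h; fix 10% TCA, stain 0.1% SRB, A560. Bidirectional fit vs DMSO.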

[20] = read-out: Interleukin-1 alpha (IL1a), IL1A (gene 3552); experiment: BSK_KF3CT_IL1a: BioMAP Diversity Plus: KF3CT Assay for Interleukin-1 alpha (IL1a) Biomarker Activity (AID 2283070); settings: primary human keratinocytes with fibroblasts; actives raise or lower the signal
Procedure, shortened: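 Chemicals were dosed onto co-cultured human keratinocytes and foreskin fibroblasts, IL-1a was quantified by ELISA at 24 h, and activity was fitted in both directions relative to DMSO controls.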

Measured: AC50

O=[N+]([O-])c1cc(C(F)(F)F)c(Cl)c([N+](=O)[O-])c1Nc1ncc(C(F)(F)F)cc1Cl
inactive: [1] | [2] | [12]
active: [2] 5.69 µM | [3] 2.13 µM and 7.1 µM | [4] 3.29 µM and 5.5 µM | [5] 2.86 µM and 7.2 µM | [6] 1.83 µM and 11.7 µM | [7] 1.92 µM and 5.48 µM | [8] 2.78 µM and 11.7 µM | [9] 546 nM and 1.8 µM | [10] 1.17 µM and 6.88 µM | [11] 810 nM and 9.49 µM | [12] 1.12 µM | [13] 1.32 µM and 8.98 µM | [14] 1.59 µM and 10.6 µM | [15] 954 nM and 7.64 µM | [16] 859 nM and 9.54 µM | [17] 1.15 µM and 9.82 µM | [18] 7.9 µM | [19] 741 nM and 5.95 µM | [20] 867 nM and 6.33 µM

COc1cccc(C(=O)NN(C(=O)c2cc(C)cc(C)c2)C(C)(C)C)c1C
inactive: all assays above

CCc1cccc(CC)c1N(COC)C(=O)CCl
active: [3] 11.2 µM | [6] 11.1 µM | [9] 13.8 µM | [10] 18.9 µM | [11] 24 µM | [13] 10.1 µM | [15] 8.35 µM
not listed: [14]
inactive: all other assays above

CCNc1nc(Cl)nc(NC(C)(C)C#N)n1
active: [1] 3.97 µM | [4] 30.8 µM | [9] 12.2 µM | [16] 10.6 µM
inactive: all other assays above

CCOP(=S)(Oc1cnc(C(C)(C)C)nc1)OC(C)C (stereo not drawn)
active: [1] 20 µM | [3] 29.2 µM | [6] 31.3 µM | [9] 31.7 µM | [10] 20 µM | [11] 37 µM | [13] 31.6 µM | [15] 26.8 µM | [18] 18.4 µM | [19] 31.4 µM | [20] 24.1 µM
inactive: [2] | [4] | [5] | [7] | [8] | [12] | [14] | [16] | [17]

CCCSP(=O)(OCC)SCCC
inactive: all assays above

CCCCSP(=O)(SCCCC)SCCCC
active: [1] 20 µM | [3] 20 µM | [6] 20 µM | [9] 30.6 µM | [10] 14.6 µM
inactive: all other assays above

CC(C1CC1)C(O)(Cn1cncn1)c1ccc(Cl)cc1 (stereo not drawn)
active: [9] 29.9 µM
inactive: all other assays above

CNC(=O)Oc1cccc2c1OC(C)(C)O2
active: [7] 12.2 µM
not listed: [14]
inactive: all other assays above

CCOC(=O)COc1cc(-c2nn(C)c(OC(F)F)c2Cl)c(F)cc1Cl
active: [14] 148 nM
inactive: all other assays above

CC(C)[C@H](C(=O)O[C@H](C#N)c1cccc(Oc2ccccc2)c1)c1ccc(Cl)cc1
active: [1] 4.81 µM | [9] 3.36 µM | [14] 3970 nM
not listed: [18]
inactive: all other assays above

CN(C)C(=O)Nc1cccc(C(F)(F)F)c1
not listed: [14]
inactive: all other assays above
